From PubChem BioAssay (Tox21)
A number with no mark means an inactive call. Active and inactive are the calls of the source. The call rests on the fitted dose curve; in most records, active means well fitted curve in the direction sought with a large enough effect in the repeat runs; inconclusive means weak or mixed curves; inactive means flat fitted curve, though single readings scatter.
On the % scale 0 is the no-effect control and ±100 the full control effect.

Assay: qHTS assay to test for compound auto fluorescence at 460 nm (blue) in HepG2 cell free culture (AID 720685)
Settings: Cell-free culture medium, blue autofluorescence 405/460 nm; series mostly up to 91.3 µM; fluorescence, % of fluorescent control: at the top concentration
Description: U.S. Tox21 Program National Center for Advancing Translational Sciences [NCATS] NIH Chemical Genomics Center [NCGC] U.S. Environmental Protection Agency [EPA] National Institutes of Environmental Health Sciences [NIEHS] National Toxicology Program [NTP] U.S. Food and Drug Administration [FDA] Tox21 Assay Overview: Compound auto fluorescence often interferes with screening of the compound library against various biological targets and signaling pathways. Some of these compounds may have fluorophoric properties. Such properties may interfere with the assay outputs resulting in false positives and/or negatives. To decrease such complications and ensure the compound activities are relevant in terms of biological response, the Tox21 10K compound library was screened for auto fluorescence. From the fluorophores used as reporter signals in our screening assays, the auto fluorescence equivalencies of compounds against three fluorophores have been evaluated: Triamterene, Fluorescein and Rose Bengal sodium for blue, green and red fluorescence, respectively. The fluorescence intensities were measured using Excitation/Emission wavelengths at 405/460nm, 485/535nm and 540/590nm for blue, green and red labels, respectively. This assay includes the blue fluorescence data.
Tox21 Assay Protocol Summary: 5 uL of culture medium (MEM containing 10% FBS) per well was dispensed into black wall/clear bottom 1536-well plates using a Multidrop Combi Dispenser (ThermoFisher Scientific, Waltham, MA). After 23 nL compound or DMSO vehicle was transferred into assay plate by a pintool work station (Kalypsys, San Diego, CA), fluorescence intensities in the assay plates were measured by an Envision (PerkinElmer, Shelton, CT) plate reader using three labels for measuring blue, green and red fluorescence at […] 460, 535 and 590nm respectively.
With `COc1cccc([C@@]2(O)CCCC[C@@H]2CN(C)C)c1` the “fluorescence, % of fluorescent control” value was 0.0044% [at 46 µM].
With `CC(C)N(Cc1ccccc1)C(=O)C(C)(C)C` the “fluorescence, % of fluorescent control” value was -0.0089%.
In the case of `O=C(O)c1c(Cl)ccc2cc(Cl)cnc12`, the “fluorescence, % of fluorescent control” value is reported as -0.107%.
In the case of `CC1NCCOC1c1ccccc1` (stereo not given), the “fluorescence, % of fluorescent control” value is reported as -0.0045% [at 46 µM].
In the case of `CC(C)[C@]12CC(=O)[C@H](C)[C@H]1C2`, the “fluorescence, % of fluorescent control” value is reported as 0.0402%.
For `[O-][Br+2]([O-])O`, the “fluorescence, % of fluorescent control” value was -0.238% [at 46 µM].
In the case of `O=C(NC(=O)c1c(F)cccc1F)Nc1cc(Cl)c(F)c(Cl)c1F`, the “fluorescence, % of fluorescent control” value is reported as 0.0788%.
With `CCNc1nc(Cl)nc(NC(C)(C)C)n1` the “fluorescence, % of fluorescent control” value was 0.0196%.
For `CCOC(=O)NC(C)(C)Cc1ccc(Cl)cc1`, the “fluorescence, % of fluorescent control” value was -0.0018% [at 46 µM].
For `CN1C(=O)COc2c(C(=O)NC3CN4CCC3CC4)cc(Cl)cc21` (stereo not given), the “fluorescence, % of fluorescent control” value was 0.0027% [at 46 µM].
With `ClCCCCCCCl` the “fluorescence, % of fluorescent control” value was 0.158%.
For `CC[C@H](O)C(C[C@H](C)N(C)C)(c1ccccc1)c1ccccc1`, the “fluorescence, % of fluorescent control” value was 0.0711% [at 95.7 µM].
For `[P]#[In]`, the “fluorescence, % of fluorescent control” value was -0.0167%.
With `CC(C)(C)C(=O)C(Cl)Cl` the “fluorescence, % of fluorescent control” value was 0.0066%.
For `O=C1CC(=O)NC(=O)N1`, the “fluorescence, % of fluorescent control” value was -0.0779%.
In the case of `CCN[C@@H](C)Cc1cccc(C(F)(F)F)c1`, the “fluorescence, % of fluorescent control” value is reported as 0.0377%.
For `CC(C)(N)Cc1ccc(Cl)cc1`, the “fluorescence, % of fluorescent control” value was -0.111% [at 46 µM].
For `CC(Cl)(Cl)Cl`, the “fluorescence, % of fluorescent control” value was -0.136%.
In the case of `CCOc1cc(OP(=S)(OC)OC)nc(CC)n1`, the “fluorescence, % of fluorescent control” value is reported as -0.0013%.
In the case of `NC(=O)CS(=O)C(c1ccccc1)c1ccccc1` (stereo not given), the “fluorescence, % of fluorescent control” value is reported as -0.0121% [at 46 µM].
`CN(C)C(=O)Oc1cc(OC(=O)N(C)C)cc(C(O)CNC(C)(C)C)c1` (stereo not given) gave a fluorescence, % of fluorescent control of 0.0484% [at 18.6 µM].
For `O=C(O)C(Cl)Br` (stereo not given), the “fluorescence, % of fluorescent control” value was 0.0051% [at 95.7 µM].
For `COc1ccccc1OC`, the “fluorescence, % of fluorescent control” value was 0.0939%.
With `N#CN` the outcome was “inactive”.
Work on `CCC1(c2cccc(O)c2)CCCCN(C)C1` (stereo not given) yielded a fluorescence, % of fluorescent control of 0.002% [at 18.6 µM].
For `Cn1c(CCCC(=O)O)nc2cc(N(CCCl)CCCl)ccc21`, the “fluorescence, % of fluorescent control” value was 0.0653% [at 46 µM].
With `CC[C@@H](CO)NC(=O)[C@@H]1C=C2c3cccc4c3c(cn4C)C[C@H]2N(C)C1` the “fluorescence, % of fluorescent control” value was 0.503% [at 46 µM].
With `C#CC(C)(C)O` the “fluorescence, % of fluorescent control” value was 0.0208% [at 95.7 µM].
With `CN1COCN(Cc2cnc(Cl)s2)/C1=N\[N+](=O)[O-]` the “fluorescence, % of fluorescent control” value was -0.0096%.
With `CC(Cc1ccccc1)NCCn1cnc2c1c(=O)n(C)c(=O)n2C` (stereo not given) the “fluorescence, % of fluorescent control” value was -0.0752%.
In the case of `Cc1ccc2c(c1)C1CN(C)CCC1N2` (stereo not given), the “fluorescence, % of fluorescent control” value is reported as -0.0219% [at 46 µM].
In the case of `O=C(NC(O)C(Cl)(Cl)Cl)NC(O)C(Cl)(Cl)Cl` (stereo not given), the “fluorescence, % of fluorescent control” value is reported as 0.06% [at 46 µM].
With `CCCN1CCC[C@@H]2Cc3nc(N)ncc3C[C@H]21` the “fluorescence, % of fluorescent control” value was -0.122% [at 46 µM].
For `C=C(Cl)CSC(=S)N(CC)CC`, the “fluorescence, % of fluorescent control” value was -0.0978% [at 95.7 µM].
In the case of `S=C=S`, the outcome is reported as “inactive”.
For `CON(C)C(=O)Nc1ccc(Br)c(Cl)c1`, the “fluorescence, % of fluorescent control” value was -0.0081%.
For `Oc1ccc(Cc2ccc(O)cc2)cc1`, the “fluorescence, % of fluorescent control” value was 0.0068%.
With `Cn1c(N)nc2c3cccnc3ccc21` the “fluorescence, % of fluorescent control” value was 0.114%.
For `N[C@@H](Cc1ccc(Oc2cc(I)c(O)c(I)c2)c(I)c1)C(=O)O`, the “fluorescence, % of fluorescent control” value was -0.139% [at 46 µM].
For `O=C(Cl)OCc1ccccc1`, the “fluorescence, % of fluorescent control” value was 0.0007%.
